According to publication PMC5540273 (PLoS ONE, 2017):
Like-named read-outs stand apart in the source and are kept apart here.

Key:
Conditions in all cases: n = 1
MAP4K4 = tested on: MAP4K4
MAP4K5 = tested on: MAP4K5
MAPKAPK2 = tested on: MAPKAPK2
MAPKAPK5 = tested on: MAPKAPK5
MARK1 = tested on: MARK1
MARK2 = tested on: MARK2
MARK3 = tested on: MARK3
MARK4 = tested on: MARK4
MAST1 = tested on: MAST1
MEK1 = tested on: T1, MEK1
T1 construct: gene MAP2K1

[1] = concentration: 1 μM, replicates: in singlicate
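Also: KINOMEscan kinase panel screen.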

Compound	%Inh (MAP4K4; [1]) [%]	%Inh (MAP4K5; [1]) [%]	%Inh (MAPKAPK2; [1]) [%]	%Inh (MAPKAPK5; [1]) [%]	%Inh (MARK1; [1]) [%]	%Inh (MARK2; [1]) [%]	%Inh (MARK3; [1]) [%]	%Inh (MARK4; [1]) [%]	%Inh (MAST1; [1]) [%]	%Inh (MEK1; [1]) [%]	%Inh (MAP4K4; 1 µM) [%]	%Inh (MAP4K5; 1 µM) [%]	%Inh (MAPKAPK2; 1 µM) [%]	%Inh (MAPKAPK5; 1 µM) [%]	%Inh (MARK1; 1 µM) [%]	%Inh (MARK2; 1 µM) [%]	%Inh (MARK3; 1 µM) [%]	%Inh (MARK4; 1 µM) [%]	%Inh (MAST1; 1 µM) [%]	%Inh (MEK1; 1 µM) [%]
Cl.c1ccc(-c2n[nH]cc2-c2ccnc(-c3ccc(CN4CCOCC4)cc3)c2)nc1 [GW776245]	0	0	13	0	0	6	1	28	0	14	–	–	–	–	–	–	–	–	–	–
COC(=O)c1c(-c2ccccc2)c2cc(C(=O)O)ccc2c(=O)n1Cc1ccccc1	0	7	3	0	0	3	0	0	0	0	–	–	–	–	–	–	–	–	–	–
COC(=O)c1c(-c2ccccc2)c2cc(OC)ccc2c(=O)n1Cc1ccccc1	0	0	10	0	19	21	0	22	20	0	–	–	–	–	–	–	–	–	–	–
Cc1ccc(NC(=O)Nc2cccc(Cl)c2)cc1-c1ccc(C(=O)Nc2ccncc2)cc1 [GSK1398468]	0	0	0	0	26	0	0	12	0	100	–	–	–	–	–	–	–	–	–	–
Cn1cncc1-c1ccc2ncnc(Nc3ccc(OCc4ccccc4)cc3)c2c1 [GW320571]	25	21	21	0	0	0	0	2	0	11	–	–	–	–	–	–	–	–	–	–
Cl.O=C(Nc1cccc(-c2nn3ncccc3c2-c2ccnc(Nc3cccnc3)n2)c1)c1c(F)cccc1F [GSK312879]	2	5	21	0	0	0	0	0	6	0	–	–	–	–	–	–	–	–	–	–
Cc1ccccc1-n1cnc2c(N)ncnc21 [SKF-97510]	0	0	0	0	0	0	0	0	12	0	–	–	–	–	–	–	–	–	–	–
COc1cc2ncn(-c3cc(OCC4CCCO4)c(C(N)=O)s3)c2cc1OC (stereo not drawn) [GSK204607]	6	4	0	0	0	0	0	0	2	24	–	–	–	–	–	–	–	–	–	–
Cc1cccc(-c2cc(Nc3ccncc3)c3ccccc3n2)n1 [GSK223675]	0	0	13	0	0	0	0	0	0	0	–	–	–	–	–	–	–	–	–	–
Fc1cc(Cl)ccc1Nc1ccnc2cc(I)ccc12 [GW551191]	28	0	19	0	0	0	11	0	0	0	–	–	–	–	–	–	–	–	–	–
Cc1ccc(NC(=O)Nc2cccc(C(F)(F)F)c2)cc1 [GSK955403]	–	–	–	–	–	–	–	–	–	–	0	0	0	0	0	0	0	4	21	5
O=C(Nc1ccc2c(c1)OCO2)NC1CCN(c2ccnc(Nc3ccc(F)cc3)n2)C1 (stereo not drawn) [GSK1379724]	8	0	5	0	0	0	0	0	0	0	–	–	–	–	–	–	–	–	–	–
Cc1cccc(-c2nc(C)cc(Nc3ccncc3)n2)n1 [GSK257997]	2	0	20	0	0	0	4	0	0	0	–	–	–	–	–	–	–	–	–	–
Cc1ccc(-c2cc(-c3c[nH]nc3-c3ccccn3)ccn2)cc1 [GW684088]	58	0	0	0	0	14	0	4	64	9	–	–	–	–	–	–	–	–	–	–
Cc1cccc(-c2nc(Nc3ccc4[nH]ncc4c3)c3ccccc3n2)n1 [GW857175]	0	0	0	28	16	0	0	0	1	25	–	–	–	–	–	–	–	–	–	–
O=C(Nc1n[nH]c2cc(-c3cccc(F)c3F)ccc12)C1CC1 [SB-733894]	32	0	0	0	27	25	0	7	18	1	–	–	–	–	–	–	–	–	–	–
COc1cccc(-c2cc(-c3c[nH]nc3-c3ccccn3)ccn2)c1 [GW680338]	40	1	0	1	0	12	0	0	0	16	–	–	–	–	–	–	–	–	–	–
O=S(=O)(c1ccc(-c2ccnc3[nH]ccc23)cc1)N1CCCC1 [GSK846226]	0	0	0	0	0	8	0	0	0	24	–	–	–	–	–	–	–	–	–	–
